Screening data as filed in PubChem.
CtBP-E1A inh = inhibitors of CtBP/E1A interaction; AlphaScreen GST-E1A/His-CtBP binding, 1536-well; active compounds read low; activity change, % (no concentration beside the values); 340,000 compounds, 0.49% hits; in the data active means activity change below about -65%; inconclusive means mostly about -30% to -63%
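Steps: dispense buffer (Tris pH 8.0, NaCl 300 mM, TCEP 1 mM, BSA, Tween 20); add 5X protein mix (GST-E1A, His-CtBP, 125 nM each); pin 23 nL compound; 2 h at 37 °C, dark; add 5X beads (50 ug/mL); 1 h; read.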
Six1-Eya2 inh = Six1/Eya2 interaction inhibition; activity change, % (no concentration beside the values); AlphaScreen GST-Six1/His-Eya2 binding, biochemical; active compounds read low; 360,000 compounds, 0.56% hits; AID 651725; in the data active means activity change below about -65%; inconclusive means mostly about -30% to -63%
Target sequence (O00167 whole entry, looked up): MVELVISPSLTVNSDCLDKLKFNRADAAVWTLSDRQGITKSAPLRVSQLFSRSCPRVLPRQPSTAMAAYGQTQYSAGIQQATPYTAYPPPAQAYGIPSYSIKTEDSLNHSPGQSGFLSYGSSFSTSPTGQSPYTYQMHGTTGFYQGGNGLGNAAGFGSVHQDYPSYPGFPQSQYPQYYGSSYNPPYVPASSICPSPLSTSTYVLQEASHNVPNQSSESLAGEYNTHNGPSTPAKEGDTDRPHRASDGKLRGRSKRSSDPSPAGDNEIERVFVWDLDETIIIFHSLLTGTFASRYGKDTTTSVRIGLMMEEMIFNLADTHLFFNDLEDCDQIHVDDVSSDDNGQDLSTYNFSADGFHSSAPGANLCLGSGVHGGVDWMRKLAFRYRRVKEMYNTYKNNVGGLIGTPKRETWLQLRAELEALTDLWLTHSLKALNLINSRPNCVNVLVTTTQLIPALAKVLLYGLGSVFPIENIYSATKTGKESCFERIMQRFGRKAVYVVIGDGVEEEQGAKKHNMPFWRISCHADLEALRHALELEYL
Target sequence (Q15475 whole entry, looked up): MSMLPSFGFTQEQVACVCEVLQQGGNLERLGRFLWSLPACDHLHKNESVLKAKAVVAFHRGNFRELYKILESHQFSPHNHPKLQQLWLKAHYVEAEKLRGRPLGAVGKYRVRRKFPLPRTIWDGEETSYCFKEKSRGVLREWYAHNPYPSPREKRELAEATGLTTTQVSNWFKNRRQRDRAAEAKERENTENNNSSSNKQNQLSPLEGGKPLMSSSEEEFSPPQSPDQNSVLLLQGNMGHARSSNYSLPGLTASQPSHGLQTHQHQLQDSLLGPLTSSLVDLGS
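Six1/Eya2 binding was read as AlphaScreen signal after compounds were pinned into GST-Six1 plus His-tagged Eya2 (5X stock 250/500 nM) in pH 8.0 Tris/NaCl/TCEP buffer, beads added, then incubated 1 h, 37 C, dark.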
IL1B secr inh = blocks inflammasome-driven IL-1 beta release. THP-1 LPS/ATP IL-1B secretion, AlphaLISA, 16 h; active compounds read low. AID 743279. activity change, % at 57.5 µM. 360,000 compounds, 4.7% hits; in the data active means activity change below about -50%; inconclusive means mostly about -30% to -49%
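THP-1 cells pretreated 1 hr with compounds (up to 57.5 uM final), then stimulated with LPS (250 ng/mL final) plus ATP (1.25 mM final); secreted IL-1B measured by AlphaLISA after 16 hr, decreased signal indicating inhibition.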
TDP1 cell noCPT = qHTS for Inhibitors of human tyrosyl-DNA phosphodiesterase 1 (TDP1): qHTS in cells in absence of CPT. DT40 Tdp1-/- hTDP1 cells, no CPT, ATP luminescence, 48 h. 420,000 compounds, 15% hits. Potency, µM (series often up to 46.2 µM), inactives show at the top dose activity change, negative = growth inhibition, hits mostly inhibitors; further: potency means the concentration at half of the fitted maximal effect; nearly all actives have a fitted effect of over 55% in size
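DT40 Tdp1-/-;hTDP1 cells, no CPT (DMSO vehicle only), 400 cells/well; compounds pin-transferred; ≥48 hr, 37 °C; CellTiter-Glo 30 min RT dark, luminescence read.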
TDP1 block = blocks human tyrosyl-DNA phosphodiesterase 1. Q9NUW8. 350,000 compounds, 0.28% hits. recombinant TDP1, AlphaScreen DNA substrate cleavage. Potency, µM (doses to about 130 µM), for inactives: at the top dose activity change, negative = inhibition, most hits filed as inhibitors; further: potency means the concentration at half of the fitted maximal effect; nearly all actives have a fitted effect of over 40% in size
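Tdp1 1 nM final; 15 min RT w/ cpd; substrate 15 nM, 5 min; beads 10 ug/ml, 10 min; AlphaScreen read. Neg ctrl: no enzyme.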
DT40 TDP1 CPT = growth inhibition of DT40 Tdp1-/-;hTDP1 cells with camptothecin (screen for TDP1 inhibitors). chicken DT40 Tdp1-/-;hTDP1 cells + 20 nM CPT, ATP luminescence, 48 h. Potency, µM (top dose mostly 46.2 µM), for the others: at the top dose activity change, negative = growth inhibition, actives largely listed as inhibitors. 420,000 compounds, 12% hits. AID 686979; further: potency means the concentration at half of the fitted maximal effect; nearly all actives have a fitted effect of over 55% in size
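Chicken DT40 Tdp1-/- cells stably complemented with human TDP1 were seeded at 400 cells/well in medium containing 20 nM camptothecin, exposed to pin-transferred compounds, and grown at 37 °C for at least 48 hr. Viability was read as ATP luminescence.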
* hit, by the source's call; ? = inconclusive; / = not tested or not shown; [ ] = another dose, or the depositor's remark. The list is not random: actives were taken first. Their share in the collection is about 18%. Unless noted, the call rests on the fitted dose curve; in most records, active means well fitted curve in the direction sought with a large enough effect; inconclusive means small, poorly fitted or top-dose-only effect, or another doubt; inactive means no such curve, though single readings can be large; an effect the other way counts as inactive or inconclusive. On the % scale 0 is the no-effect control and ±100 the full control effect.

SMILES	CtBP-E1A inh	Six1-Eya2 inh	IL1B secr inh	TDP1 cell noCPT	TDP1 block	DT40 TDP1 CPT
Clc1ccc(NC2(c3nnnn3C3CCCCC3)CCCCC2)cc1	-1	1	3	21µM*	1%	18µM*
CCN(CC)C(=O)CSc1nc2ccsc2c(=O)n1CCCC(=O)NCCc1ccc(S(N)(=O)=O)cc1	/	-1	-10	29µM*	7%	4.1µM*
CCc1ccccc1OCC(=O)Nc1cccc(S(=O)(=O)NC2=NCCC2)c1	3	-2	0	-5%	1%	?
CCn1ccnc1CN1CCc2c([nH]c3ccccc23)C1C1CCCCC1 (stereo not given)	0	-1	29	26µM*	12%	?
CC(=O)c1c(C)[nH]c(C(=O)COc2cc(C)ccc2C(C)C)c1C	0	-7	39	4.6µM*	-2%	8.2µM*
Cn1c2ccccc2c2nnc(SCC(=O)NC3CC3)nc21	-5	-13	-4	-23%	-5%[0.0935 µM]	-2%
O=C(COc1ccc(F)cc1)N/N=C/c1cccc2cccnc12	-86*	?	164	16µM*	/	21µM*
On1c(-c2ccc(Cl)cc2Cl)nc2ncccc21	3	10	-5	2%	/	27%
O=C(NCCN1CCC(n2c(=O)[nH]c3ccccc32)CC1)c1cccc2c1-c1ccccc1C2=O	-2	-4	-95*	21µM*	/	?
Cc1ccc(S(=O)(=O)NCc2nc(-c3cccc(C)c3)no2)cc1	/	/	/	?	4%	?
CCOc1c2ccc(C(=O)NCc3ccc4c(c3)OCO4)cc2nn1CC	/	1	-10	-20%	1%	-9%
COc1ccc(CC(=O)NCc2n[nH]c(=S)n2-c2ccc(F)cc2)cc1	/	10	-1	3%	-3%	-5%
O=C(CCNS(=O)(=O)c1ccccc1C(F)(F)F)N1CCN(S(=O)(=O)c2cccc(F)c2)CC1	1	7	-11	?	/	-14%
Cn1c(=O)c(C(=O)NNC(=O)c2cccc(Cl)c2)c(O)c2ccccc21	-1	-9	?	13µM*	1%	18µM*
C=CCC[C@@H](Cc1ccc(F)cc1)C(=O)OC[C@H]1CCCN1C(=O)[C@@H](CC=C)CC(=O)N[C@H](CO)Cc1ccccc1	0	-4	-19	?	0%	?
NC(=O)c1ncn(C2OC(CO)C(O)C2O)c1N (stereo not given)	/	/	/	23%	2%	5%
CCCCNc1ccc2oc(-c3ccc(OC)cc3)c(-c3ccc(OC)c(F)c3)c2c1	9	4	30	?	3%	?
Cc1ccccc1CC(=O)Nc1ccc2c(c1)c(=O)n(C)n2-c1cccs1	-18	1	0	3.3µM*	/	?
NS(=O)(=O)c1ccc(CCNCC#Cc2ccccc2)cc1	-11	3	0	-6%	/	-7%
COc1ccc(N=C2S/C(=C\c3ccc(Cl)c([N+](=O)[O-])c3)C(=O)N2CCN(C)C)cc1	/	-16	-61*	16µM*	/	21µM*
Cc1ccc(OCc2nc(C#N)c(N3CCCCC3)o2)cc1	-26	-17	?	-3%	9%	7%
Cc1nc2scc(-c3ccc(Cl)cc3)c2c(=O)n1N	7	-6	0	?	1%	-28%
CCOc1ccc(C(=O)NC2CCN(C(=S)Nc3ccccc3C)CC2)cc1	10	0	12	13%	-5%	-21%
CCOc1cc(C2c3c(-c4ccccc4O)n[nH]c3C(=O)N2CCc2ccccc2)ccc1O (stereo not given)	/	/	/	?	4%	16µM*
CCOc1ccccc1CNC(=O)c1cccn1-c1nnc(N2CCCCC2)s1	/	/	/	?	3%	?
SMILES	CtBP-E1A inh	Six1-Eya2 inh	IL1B secr inh	TDP1 cell noCPT	TDP1 block	DT40 TDP1 CPT
O=C(CNC(=O)c1ccccc1)OC(C(=O)Nc1ccc2c(c1)OCO2)c1ccccc1 (stereo not given)	/	/	/	/	0%	/
CCN(CC)c1ccc(/C=C/c2ccccn2)cc1	/	/	/	0.28µM*	/	0.18µM*
Cc1cccc(OCC(=O)N(Cc2cccc(Cl)c2)Cc2ccco2)c1C	/	/	/	-82%	0%	6.5µM*
Cn1nc(C(=O)N2CCN(c3cccc(Cl)c3)CC2)c2c1-c1ccccc1S(=O)(=O)C2	-10	-12	-22	?	3%	18µM*
CC1(C)Cc2c(sc(NC(=O)COc3ccc(Cl)cc3)c2C(N)=O)C(C)(C)N1	7	4	-16	-1%	0%	?
COc1cc(Cl)c(C)cc1NC(=O)Cc1ccc(OC)c(OC)c1	/	11	-21	15µM*	0%	-28%
Cc1ccc2nc(COc3ccccc3NC(=O)C(C)(C)C)cc(=O)n2c1	/	/	/	?	3%	?
CCn1c(/C=C/c2cc(Br)ccc2O)nc2ccccc2c1=O	-4	4	-58*	?	2%	?
COc1ccc(C(=O)NCC(c2ccco2)N2CCc3ccccc32)c(OC)c1 (stereo not given)	-6	-21	-12	7.3µM*	/	?
C=CC[C@@H](Cc1ccc(F)cc1)C(=O)OC[C@@H]1CCCN1C(=O)[C@@H](CC=C)CC(=O)N[C@H](CO)Cc1ccccc1	0	0	?	16µM*	1%	10µM*
Cn1c(CC(=O)Nc2ccc(F)cc2)c(Sc2ccccc2)c2ccccc21	6	-5	30	-16%	-1%	?
Cc1ccc(-c2nnc(N3CCC(C)CC3)c3ccccc23)cc1	/	1	-14	8.2µM*	0%	13µM*
CCC(c1nnnn1-c1ccc2c(c1)OCCO2)N1CCN(Cc2c(F)cccc2Cl)CC1 (stereo not given)	-15	-12	?	23µM*	/	?
Nc1nn(-c2ccccc2)c(N)c1N=Nc1ccccc1	0	-28	15	4.6µM*	8%	4.1µM*
Cc1ccc(-c2nn3c(C)nnc3c3ccccc23)cc1S(=O)(=O)N1CCN(CCO)CC1	-28	-26	-11	?	2%	?
CC(C)N1CCC(=NNc2ccc(S(=O)(=O)N3CCOCC3)cc2[N+](=O)[O-])CC1	0	-13	4	?	5%	-21%
